Shown are actives, neighbours in structure and some others; about 2.1% of the full set was active somewhere.
Ba/F3 V617F tox: lowers viability of Ba/F3 cells expressing EpoR and JAK2V617F | ATP luminescence | inhibition, % at 5.6 µM | actives 1.1% (n = 220,000) | AID 1446;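 active = inhibition above the campaign mean plus 3 SD over all tested compounds, cut at about 24% in these data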;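 also: cytokine-independent growth of Ba/F3 cells driven by EpoR plus mutant JAK2; 0% = DMSO-treated cells and 100% = JAK inhibitor I control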
BaF3 parental: counter-screen for JAK2V617F inhibitors: parental Ba/F3 viability inhibitors; CellTiter-Glo ATP luminescence; inhibition, % at 5.6 µM; actives 1.1% (n = 220,000); AID 1486;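 active = inhibition above a per-campaign cutoff, the mean inhibition of all tested compounds plus 3 SD, cut at about 27% in these data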;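 also: 0% = DMSO wells and 100% = JAK Inhibitor I control wells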
aSyn 5UTR inh: MLPCN primary screen, SNCA 5' untranslated region; AID 1813; alpha-synuclein 5'UTR reporter, inhibitor activity; actives 0.82% (n = 300,000); inhibition, % (tested at 7.5 µM); in the data active = inhibition above about 60%;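 also: H4 neuroglioblastoma cells stably carrying SNCA 5'UTR luciferase fusion; 0% = DMSO wells and 100% = positive control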
APP transl inh: APP translation inhibition; SH-SY5Y APP 5'UTR-luciferase reporter, luminescence; inhibition, % at 2 µM; actives 0.82% (n = 190,000);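 active = inhibition above a set limit, derived from the sample mean plus 3 SD, cut at about 45% in these data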
KLF5 inh: inhibitors of KLF5 expression. actives 0.23% (n = 290,000). inhibition, % at 5 µM. DLD-1 KLF5 promoter-luciferase reporter, luminescence. AID 1700;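 active = inhibition above a per-plate limit of that plate's mean compound inhibition plus 3 SD, cut at about 60% in these data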;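 also: 0% = DMSO wells and 100% = LY294002 at 200 µM; higher means less KLF5 promoter-driven luciferase light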
IEC-6 cytotox: IEC-6 cytotoxicity, counter-screen for KLF5 inhibitors | AID 1825 | luminescence viability | actives 0.78% (n = 290,000) | inhibition, % at 5 µM; in the data active = inhibition above about 22%;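 also: 0% = plate median of test compound wells and 100% = cytotoxic reference compound wells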
The depositor's hits bear a star.

Results for C=CCn1c(=S)sc2c(=O)[nH]cnc21 ?
Ba/F3 V617F tox: 0; BaF3 parental: -1; aSyn 5UTR inh: 6; KLF5 inh: -5; IEC-6 cytotox: 6

Results for O=C(/C=C/c1c(F)cccc1Cl)c1ccc(O)cc1 ?
Ba/F3 V617F tox: 4; BaF3 parental: 1; aSyn 5UTR inh: -115; KLF5 inh: -106; IEC-6 cytotox: 11

How did O=C(c1ccc(CS(=O)Cc2ccc(Cl)cc2)o1)N1CCN(c2cccc(Cl)c2)CC1 (stereo unspecified) do in these assays?
aSyn 5UTR inh: -5; KLF5 inh: -9; IEC-6 cytotox: -3

Results for Cc1cc(C)c2sc(NNC(=O)c3ccc(S(=O)(=O)N4CCc5ccccc5C4)cc3)nc2c1 ?
Ba/F3 V617F tox: -2; BaF3 parental: 2; aSyn 5UTR inh: 77*; APP transl inh: 11; KLF5 inh: 34; IEC-6 cytotox: 1

How did COc1ccc(-c2csc(NC(=O)c3ccccc3NS(=O)(=O)c3ccc(F)c(F)c3)n2)cc1 do in these assays?
Ba/F3 V617F tox: 100*; BaF3 parental: 103*; aSyn 5UTR inh: 74*; APP transl inh: -6; KLF5 inh: 78*; IEC-6 cytotox: 58*

What do the screens show for `CCOC(=O)/C(=N/Nc1ccc(C)cc1)S(=O)(=O)c1ccc(Cl)cc1`?
Ba/F3 V617F tox: -1; BaF3 parental: 6; aSyn 5UTR inh: -142; APP transl inh: 63*; KLF5 inh: 1; IEC-6 cytotox: 4

What do the screens show for `O=C1CCC(C(=O)N2CCC(CO)(Cc3ccc(Cl)cc3)CC2)=NN1`?
Ba/F3 V617F tox: 0; BaF3 parental: 9; aSyn 5UTR inh: -4; APP transl inh: 10; KLF5 inh: 13; IEC-6 cytotox: -6

How did CC(C1CCN(Cc2cn(C)nc2-c2cccc(Cl)c2)CC1)N1CCOCC1 (stereo unspecified) do in these assays?
Ba/F3 V617F tox: -1; BaF3 parental: 49*; aSyn 5UTR inh: -26; APP transl inh: 0; KLF5 inh: -36; IEC-6 cytotox: -4

What do the screens show for `NC(=O)c1ccc(=O)n(Cc2ccc(Cl)cc2Cl)c1`?
aSyn 5UTR inh: 3; KLF5 inh: 1; IEC-6 cytotox: 2

What do the screens show for `CCN(C(=O)c1ccc(C(C)(C)C)cc1)c1nnc(Cn2nnc3ccccc32)s1`?
Ba/F3 V617F tox: 27*; BaF3 parental: 55*; aSyn 5UTR inh: -23; APP transl inh: 13; KLF5 inh: -28; IEC-6 cytotox: 9

What do the screens show for `Cc1ccc2c(c1)CCCN2C(=O)c1ccc2c(c1)OCO2`?
Ba/F3 V617F tox: 29*; BaF3 parental: 30*; aSyn 5UTR inh: -18; APP transl inh: -11; KLF5 inh: -41; IEC-6 cytotox: 2

How did Cc1nc(CN(C)C(=O)c2cc(COc3ccc4ncccc4c3)on2)cs1 do in these assays?
Ba/F3 V617F tox: 16; BaF3 parental: 38*; aSyn 5UTR inh: 16; APP transl inh: 5; KLF5 inh: 12; IEC-6 cytotox: 6

How did CCCC(c1nnnn1CC1CCCO1)N1CCN(c2cc(Cl)ccc2C)CC1 (stereo unspecified) do in these assays?
Ba/F3 V617F tox: -6; BaF3 parental: 31*; aSyn 5UTR inh: 22; APP transl inh: -13; KLF5 inh: -6; IEC-6 cytotox: 0

Results for O=C(/C=C/c1ccc2c(c1)OCO2)NCc1ccncc1 ?
Ba/F3 V617F tox: 0; BaF3 parental: 2; aSyn 5UTR inh: -19; KLF5 inh: -31; IEC-6 cytotox: -3

Results for Cc1cc(C(=O)CN2C(=O)C(=O)N(Cc3ccccc3)C2=O)c(C)n1-c1ccc2c(c1)OCCO2 ?
Ba/F3 V617F tox: 3; BaF3 parental: 6; aSyn 5UTR inh: -74; APP transl inh: -28; KLF5 inh: 4; IEC-6 cytotox: 3

How did O=C(/C=C/c1ccc(Cl)cc1)NC(=S)Nc1ccc(NC(=O)c2ccco2)cc1 do in these assays?
Ba/F3 V617F tox: -5; BaF3 parental: -2; aSyn 5UTR inh: -41; APP transl inh: 81*; KLF5 inh: -17; IEC-6 cytotox: -2

What do the screens show for `OC(Cn1ccnc1)c1ccc(Cl)cc1Cl` (stereo unspecified)?
Ba/F3 V617F tox: -1; BaF3 parental: 6; aSyn 5UTR inh: 19; APP transl inh: 3; KLF5 inh: -12; IEC-6 cytotox: 2

Results for O=C(NC(Cc1ccccc1)C(=O)O)/C(=C\c1ccccc1F)NC(=O)c1ccccc1 (stereo unspecified) ?
Ba/F3 V617F tox: -2; BaF3 parental: 3; aSyn 5UTR inh: 9; APP transl inh: 17; KLF5 inh: -10; IEC-6 cytotox: -3

Results for CC(C)n1c(-c2ccc(N(C)C)cc2)nc2ccccc21 ?
Ba/F3 V617F tox: -4; BaF3 parental: 2; APP transl inh: -170; KLF5 inh: -76; IEC-6 cytotox: 15

Results for NNC(=O)c1[nH]c2ccc(Cl)cc2c1-c1ccccc1 ?
Ba/F3 V617F tox: -3; BaF3 parental: 0; aSyn 5UTR inh: 77*; KLF5 inh: -16; IEC-6 cytotox: 2

Bioassay records: PubChem BioAssay, several laboratories
